From PubChem BioAssay (NCI)
Compounds without any hit were thinned out: in the full panel of roughly 79,000, 15% have a hit. Cut-off read from the data, not from the text of the source: active = growth inhibition above about 70%; inactive = the rest.

Key:
[1] = NCI Yeast Anticancer Drug Screen. Data for the rad50 strain (AID 155);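 note: 0% = growth of vehicle-only cultures of the same strain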; settings: S. cerevisiae rad50 strain growth inhibition, hits give high values; at 50.0 µM unless noted
Outline: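 Readout: growth inhibition relative to vehicle-treated cultures. Compound exposure was carried out in a genetically defined yeast strain deficient in DNA damage repair.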

[2] = NCI Yeast Anticancer Drug Screen. Data for the mec2-1 strain (AID 157); settings: S. cerevisiae mec2-1 strain, hits give high values; at 50.0 µM unless noted
Outline: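 Mutant yeast (mec2-1) grown with compound; growth inhibition relative to vehicle control reported.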

[3] = NCI Yeast Anticancer Drug Screen. Data for the sgs1 mgt1 strain (AID 161);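 note: 0% = growth of cultures given vehicle only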; settings: S. cerevisiae sgs1 mgt1 strain, hits give high values; at 50.0 µM unless noted
Outline: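 This yeast growth screen uses a strain with defined DNA-repair lesions; compound-treated growth is compared with vehicle-treated growth.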

[4] = NCI Yeast Anticancer Drug Screen. Data for the cln2 rad14 strain (AID 165);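 note: 0% = growth equal to vehicle treated cultures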; settings: S. cerevisiae cln2 rad14 strain, hits give high values; at 50.0 µM unless noted
Outline: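 Readout is yeast growth inhibition versus vehicle-treated controls, using a strain with cln2 and rad14 alterations exposed to compound.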

[5] = NCI Yeast Anticancer Drug Screen. Data for the bub3 strain (AID 167); settings: S. cerevisiae bub3 mutant strain, hits give high values; at 50.0 µM unless noted
Outline: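 Readout: yeast growth inhibition, expressed relative to vehicle-only wells. The test organism is a mutant strain from a panel with lesions in DNA repair or checkpoint genes.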

[6] = NCI Yeast Anticancer Drug Screen. Data for the mlh1 rad18 strain (AID 175); settings: S. cerevisiae mlh1 rad18 strain growth inhibition, hits give high values; at 50.0 µM unless noted
Outline: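 Genetically defined yeast (DNA repair-deficient) exposed to compounds; growth inhibition determined relative to vehicle.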

Measured: growth inhibition

CC(=O)OCC1OC(n2c3c(c(-c4cccc5ccccc45)c(C#N)c2=S)CCCC3)C(OC(C)=O)C(OC(C)=O)C1OC(C)=O (centres undefined)
inactive: [1] -1.25% | [2] -5.3% | [3] 14% | [4] 6.15% | [5] -5.8% | [6] 12.7%

C#CCOc1ccc(C)cc1
inactive: [1] -0.55% | [2] 5.35% | [3] -7.05% | [4] 9.25% | [5] 2.55% | [6] -10.1%

Oc1ccc(Br)cc1/C=N/N1CCN(/N=C/c2cc(Br)ccc2O)CC1
inactive: [1] 22.9% | [2] 6.2% | [3] 35.2% | [4] 14.9% | [5] 1.7% | [6] 25.1%

CN(Cc1cnc2nc(N)nc(N)c2n1)c1ccc(C(=O)NC(CCC(=O)OCc2c(Cl)cccc2Cl)C(=O)OCc2c(Cl)cccc2Cl)cc1 (centres undefined)
inactive: [1] 17.1% | [2] 9.2% | [3] 28.5% | [4] 36.2% | [5] 22.1% | [6] 24.5%
